Sampled rows, rich in hits. Any-hit rate of the full collection: about 7.5%.
NPC1 promoter act: qHTS Assay for NPC1 Promoter Activators | Huh7 NPC1 promoter luciferase reporter, 24 h | Potency, µM (series often up to 9.22 µM), for the others: at the highest dose activation, actives largely listed as activators | 320,000 tested, 2.4% active; further: % of control where 0% means no effect; nearly all actives have a fitted effect of over 60% in size
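Readout is luciferase luminescence, reflecting NPC1 promoter activation in stably transfected Huh7 cells after 24 h compound exposure at 37 °C in reduced-serum medium with 10% FBS.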
ELG1 genotox: qHTS screen for small molecules that induce genotoxicity in human embryonic kidney (HEK293T) cells expressing luciferase-tagged ELG1; HEK293T ELG1-luciferase reporter, luminescence, 16 h; Potency, µM (series often up to 46 µM), for the others: top-dose activity change, positive = activation, usual class: activators; 330,000 tested, 1.3% active; AID 504466, 2011; further: % of control where 0% means no effect; nearly all actives have a fitted effect of over 60% in size
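Genotoxic stress is detected as increased luminescence from luciferase-tagged ELG1 in HEK293T cells, measured with ONE-Glo after a 16 hr treatment at 37 °C.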
Rab9 prom act: qHTS Assay for Rab9 Promoter Activators | Huh7 Rab9 promoter-luciferase reporter, luminescence, 24 h | Potency, µM (doses to about 9.22 µM), for the others: at the top dose activation, negative = inhibition, most hits filed as activators | 320,000 tested, 2.8% active; further: % of control where 0% means no effect; nearly all actives have a fitted effect of over 60% in size
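Huh7 reporter line, Rab9 promoter upstream of luciferase. Compound exposure 24 h at 37 °C in reduced-serum medium with 10% FBS. Read-out: luminescence.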
SMN2 splice up: qHTS Assay for Enhancers of SMN2 Splice Variant Expression; HEK293 SMN2-luciferase splicing reporter, luminescence, 30-36 h; Potency, µM (highest dose often 46.1 µM), for inactives: at the top dose activity change, positive = activation, hits mostly activators; 210,000 tested, 2.8% active; AID 1458, 2008; further: % of control where 0% means no effect; nearly all actives have a fitted effect of over 55% in size
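HEK293 cells carry an SMN2 […]–luciferase reporter in which exon 7 inclusion puts luciferase in frame. Cells were plated 10-12 h before compound addition, then incubated 30-36 h at 37C. ONE-Glo luminescence was read; sodium butyrate at 4.5 mM final served as control.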
KinaseGlo FLuc: Counterscreen for Luciferase (Kinase-Glo TM) Inhibition. 200,000 tested, 0.28% active. Potency, µM (doses to about 38.3 µM), for inactives: top-dose activity change, negative = inhibition, actives largely listed as inhibitors. Kinase-Glo luciferase, ATP luminescence, 8 min; further: on the % scale 0 is the no-effect control and ±100 the full control effect; nearly all actives have a fitted effect of over 60% in size
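Kinase-Glo luciferase light output from ATP and luciferin was measured with 10 uM ATP, within the enzyme's linear range. Buffer: 50 mM imidazole pH 7.2, 50 mM KCl, 7 mM MgCl2, 0.01% Tween 20, 0.05% BSA; luminescence read after 8 min at ambient temperature.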
FLuc counter: qHTS profiling assay for firefly luciferase inhibitor/activator using purifed enzyme and Km concentrations of substrates (counterscreen for miR-21 project) | Luciferin 4-monooxygenase (Photinus pyralis), P08659 | purified FLuc, Km substrates, luminescence inhibition | Potency, µM (top dose mostly 57.5 µM), inactives show top-dose activity change, negative = inhibition, hits mostly inhibitors | 360,000 tested, 6.9% active | AID 588342, 2011;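 further: plate controls were vehicle for no effect and reference inhibitor for full effect; nearly all actives have a fitted effect of over 55% in size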
Target sequence (P08659 whole entry, looked up): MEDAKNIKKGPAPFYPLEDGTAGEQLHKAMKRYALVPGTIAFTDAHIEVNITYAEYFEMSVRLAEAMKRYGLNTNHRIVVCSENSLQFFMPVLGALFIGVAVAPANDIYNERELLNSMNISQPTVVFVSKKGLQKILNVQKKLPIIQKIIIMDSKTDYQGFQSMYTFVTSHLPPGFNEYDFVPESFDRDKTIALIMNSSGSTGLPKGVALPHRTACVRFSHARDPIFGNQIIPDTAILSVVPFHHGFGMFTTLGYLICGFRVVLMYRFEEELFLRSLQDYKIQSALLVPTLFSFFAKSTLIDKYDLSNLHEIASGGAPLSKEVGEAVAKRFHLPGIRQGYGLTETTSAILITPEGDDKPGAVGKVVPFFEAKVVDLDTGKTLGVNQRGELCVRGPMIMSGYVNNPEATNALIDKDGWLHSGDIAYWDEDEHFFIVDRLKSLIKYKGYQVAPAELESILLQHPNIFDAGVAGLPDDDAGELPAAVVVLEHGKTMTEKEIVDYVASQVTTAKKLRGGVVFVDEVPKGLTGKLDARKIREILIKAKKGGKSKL
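Purified P. pyralis luciferase, 10 nM final, with Km-level 10 uM D-luciferin and 10 uM ATP in 50 mM Tris acetate pH 7.5, 10 mM Mg acetate, 0.01% Tween-20, 0.05% BSA; 6-point qHTS titration about 60 µM downward; luminescence read.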
An asterisk follows results filed as active; [ ] = another dose, or the depositor's remark. The call rests on the fitted dose curve; in most records, active means well fitted curve in the direction sought with a large enough effect; inconclusive means small, poorly fitted or top-dose-only effect, or another doubt; inactive means no such curve, though single readings can be large; an effect the other way counts as inactive or inconclusive. Potency means the concentration at half of the fitted maximal effect.

What do the screens show for `CCOc1ccc(-c2cc(CCCC(=O)NCCc3ccccc3)no2)cc1`?
NPC1 promoter act: 10%; ELG1 genotox: inconclusive; Rab9 prom act: -2%; SMN2 splice up: -30%; KinaseGlo FLuc: -1%; FLuc counter: inconclusive

How did CCn1cnc2c1c(=O)n(CC(=O)OC)c(=O)n2Cc1ccccc1 do in these assays?
NPC1 promoter act: -3%; ELG1 genotox: 0%; Rab9 prom act: -1%[1.84 µM]; FLuc counter: 0%

How did Cc1cc(=O)n2cc(-c3ccccc3)nc2[nH]1 do in these assays?
NPC1 promoter act: 26%; ELG1 genotox: 12%; Rab9 prom act: 23%; KinaseGlo FLuc: -3%; FLuc counter: 12µM*

How did O=C(NNc1ncnc2ccccc12)c1cccc(Cl)c1 do in these assays?
NPC1 promoter act: inconclusive; ELG1 genotox: inconclusive; Rab9 prom act: 1.8µM*; FLuc counter: 2.7µM*

What do the screens show for `CCCCC(=O)OCc1nc(N)nc(Nc2ccccc2C)n1`?
NPC1 promoter act: 2%; ELG1 genotox: inconclusive; Rab9 prom act: 2%; SMN2 splice up: 10%; KinaseGlo FLuc: -3%; FLuc counter: 19µM*

What do the screens show for `N=c1oc2ccc(Cl)cc2cc1C(=O)Nc1ccc(F)cc1`?
NPC1 promoter act: 3.5µM*; ELG1 genotox: inconclusive; Rab9 prom act: 3.5µM*; FLuc counter: inconclusive

What do the screens show for `Cc1cccc(NC(=O)CCC(=O)N/N=C/c2ccc(O)cc2O)c1`?
NPC1 promoter act: -8%; ELG1 genotox: 8%; Rab9 prom act: -4%; FLuc counter: -3%

How did CCN1C(=O)/C(=C/C=C2/SCCN2C)SC1=S do in these assays?
NPC1 promoter act: 0.45µM*; ELG1 genotox: inconclusive; Rab9 prom act: 0.45µM*; SMN2 splice up: inconclusive; KinaseGlo FLuc: -18%; FLuc counter: 0.85µM*

What do the screens show for `Nn1c(SCc2ccccc2)nc2ccccc21`?
NPC1 promoter act: 1.8µM*; ELG1 genotox: inconclusive; Rab9 prom act: 3.2µM*; FLuc counter: 19µM*

What do the screens show for `COC(=O)COc1ccc(C)cc1-n1nc2ccccc2n1`?
NPC1 promoter act: -1%; ELG1 genotox: 0%; Rab9 prom act: -4%; KinaseGlo FLuc: 0%; FLuc counter: -7%

How did CCCCOc1ccc(C(=O)Nc2ccncc2)cc1 do in these assays?
NPC1 promoter act: -18%; ELG1 genotox: 13µM*; Rab9 prom act: -26%; SMN2 splice up: -112%; KinaseGlo FLuc: -3%; FLuc counter: inconclusive

What do the screens show for `COc1ccc(-c2nc3ccc(NS(C)(=O)=O)cc3o2)cc1`?
FLuc counter: 2.7µM*

How did COCc1cccc(C(=O)NC(c2ccccc2)c2ccccc2)c1 do in these assays?
NPC1 promoter act: -3%; ELG1 genotox: -1%; Rab9 prom act: -5%; FLuc counter: 2%

Results for CCc1nnc(NC(=O)CSc2nnc(-c3cccnc3)n2C)s1 ?
NPC1 promoter act: 0%; ELG1 genotox: -1%; Rab9 prom act: 0%; SMN2 splice up: 10%; KinaseGlo FLuc: -2%; FLuc counter: 2%

What do the screens show for `COc1cc(NC(=O)C(=O)NCCN2CCNCC2)c(OC)cc1Cl`?
NPC1 promoter act: -5%; ELG1 genotox: 28%; Rab9 prom act: 1%; SMN2 splice up: -3%; KinaseGlo FLuc: 1%; FLuc counter: -2%

What do the screens show for `CCOc1ccc(C(=O)/C=C/Nc2ccc(S(=O)(=O)Nc3onc(C)c3C)cc2)cc1`?
NPC1 promoter act: -1%; ELG1 genotox: inconclusive; Rab9 prom act: 14%; SMN2 splice up: inconclusive; KinaseGlo FLuc: 1%; FLuc counter: 15µM*

Results for N/C(=N\OC(=O)C12CC3CC(CC(C3)C1)C2)c1ccncc1 ?
NPC1 promoter act: -3%; ELG1 genotox: 8%; Rab9 prom act: -1%; FLuc counter: 19µM*

Results for O=C(NCCc1ccc(Cl)cc1)c1cnc2sc(N3CCOCC3)nn2c1=O ?
FLuc counter: 3%

What do the screens show for `Cc1ccc(Nc2cc(C)c3c(O)cccc3n2)cc1C`?
NPC1 promoter act: inconclusive; ELG1 genotox: inconclusive; Rab9 prom act: inconclusive; FLuc counter: 9.5µM*

Results for O=C(NCCO)c1ccc2nc(-c3ccco3)c(-c3ccco3)nc2c1 ?
NPC1 promoter act: 1%; ELG1 genotox: -9%; Rab9 prom act: 18%; SMN2 splice up: 2%; KinaseGlo FLuc: -1%; FLuc counter: 15µM*

How did Cc1ccc(NC(=O)c2ccc3c(=O)n4c(nc3c2)CCCCC4)cc1F do in these assays?
NPC1 promoter act: -1%; ELG1 genotox: -4%; Rab9 prom act: 0%; FLuc counter: inconclusive

What do the screens show for `Cc1c(CCC(=O)N[C@@H](C)C(=O)O)c(=O)oc2cc3oc4c(c3cc12)CCCC4`?
NPC1 promoter act: -3%; ELG1 genotox: 5%; Rab9 prom act: -6%; FLuc counter: 11µM*

Results for COc1ccc2oc(=O)c(C(=O)NCCc3c(C)[nH]c4ccc(F)cc34)cc2c1 ?
SMN2 splice up: -5%; FLuc counter: 2%

How did FC(F)(F)c1cnc(-c2cnc(-c3ccccn3)nc2)c(Cl)c1 do in these assays?
NPC1 promoter act: inconclusive; ELG1 genotox: 2%; Rab9 prom act: 0.71µM*; SMN2 splice up: 11µM*; KinaseGlo FLuc: -19%; FLuc counter: 11µM*

How did O=C(Nc1ncc(Cc2ccc(Cl)cc2)s1)c1ccc2c(c1)CC(c1ccccc1)OC2=O (configuration not stated) do in these assays?
SMN2 splice up: -6%; FLuc counter: 0%

Results for CNC(=O)C(=O)N/N=C/c1ccc(Br)cc1 ?
NPC1 promoter act: 7%; ELG1 genotox: 7%; Rab9 prom act: 12%; SMN2 splice up: -2%; KinaseGlo FLuc: -1%; FLuc counter: inconclusive

How did O=C(c1ccc(CSc2nc3ccncc3n2Cc2ccccc2F)cc1)N1CCCCCC1 do in these assays?
SMN2 splice up: -18%; FLuc counter: 24µM*

How did COc1ccc(CCNc2nc(-c3ccc(O)cc3)cs2)cc1OC do in these assays?
NPC1 promoter act: 2%; ELG1 genotox: 5%; Rab9 prom act: 0%; FLuc counter: 17µM*

Results for C=CCn1c(SCC(=O)c2ccc(Cl)cc2)nnc1-c1ccc2c(c1)OCO2 ?
NPC1 promoter act: 1%; ELG1 genotox: 0%; Rab9 prom act: -3%; SMN2 splice up: 5%; KinaseGlo FLuc: -2%; FLuc counter: -18%

Results for O=C1CCCN1c1ccc(S(=O)(=O)NCc2ccc(F)cc2)cc1 ?
NPC1 promoter act: 3%; ELG1 genotox: -2%; Rab9 prom act: -2%; FLuc counter: 4%

Bioassay records as filed in PubChem BioAssay.
